Source: ChEMBL document CHEMBL3988442, “University of Dundee, Small-Polar-MMV Screening Library” (2021)
About 13,000 (27%) of roughly 48,000 compounds showed an effect of 50% or more. The list shows a part of the results.

Each molecule was assayed on Wolbachia pipientis (assay: Anti-Wolbachia Cell-Based Screen). Details: 5 µM.
Type: functional
Design: scale not given: in the data most compounds retested in dose-response had high values

Compound	Percent Effect [%]
NC(=O)Cc1ccc(OCc2noc(C(=O)N3CCCC3)n2)cc1	130.8
CN(C)C(=O)c1n[nH]c2c1CN(CC1CCC1)C2.O=C(O)C(F)(F)F.O=C(O)C(F)(F)F	93.12
Cc1ccc(-c2cc(CNC(=O)N3CCOC(C)C3)on2)cc1 (configuration not stated)	-4.045
CN1CCCc2cc(CNC(=O)c3ccc(NC4CC4)nc3)ccc21	-0.6873
Cl.c1cnc2c(c1)cc([C@@H]1CCCO1)n2CCN1CCOCC1	92.89
CN(C)C1CCN(c2cc(-c3ccccc3)nc3ccnn23)C1 (configuration not stated)	-6.733
Cc1cc(C2CCCN2C(=O)Cn2c(C)cc(=O)c3ccccc32)on1 (configuration not stated)	-2.941
O=C(NCCN1CCCCC1)c1nc(-c2ccc3cc[nH]c3c2)no1	1.073
COc1ccnc(N2CCN(C(=O)Cc3ccc(C#N)cc3)CC2)n1	1.226
CCc1nnsc1C(=O)NCC1CN(CC(C)C)CCO1 (configuration not stated)	19.89
CCn1c(CN(C)C)nnc1C1CCN(Cc2ccccn2)CC1	2.831
CCc1nnc(CNCC2CCN(CC(O)c3ccccc3)CC2)o1 (configuration not stated)	1.305
CC(C)CN(Cc1nnc(-c2ccco2)o1)CC(C)C	-6.92
CCc1nnc(SCC(=O)N2CCc3[nH]nc(C4CCC4)c3C2)o1	38.87
Cc1ccc(-c2cccc(CC3(C(=O)O)CCOCC3)c2)c(C)c1	93.34
CCc1ccc(OCC(O)CN2CCN(S(C)(=O)=O)CC2)cc1 (configuration not stated)	13.83
Cn1cc(-c2ncnc3c2CCN(C(=O)N2CCOCC2)CC3)cn1	-0.924
O=C(c1ccncc1)N1C[C@@H]2CC[C@H](C1)N(C(=O)C1CCCC1)C2	23.43
Cc1cc(CN2CCc3nc(-c4ccncc4)nc(O)c3CC2)c(C)s1	125
CNC(=O)N1CCc2nc(C(=O)Nc3cccnc3)sc2CC1	-5.762
CN(Cc1ccoc1)C(=O)CN1C(=O)OC(C)(C)C1=O	-7.956
CC(C)(C)c1nnc(CN2CCC(c3cc4ccccc4[nH]3)CC2)o1	4.334
COc1ncccc1C(=O)N1CCC2(CC1)CC(OC)CO2.O=C(O)C(F)(F)F (configuration not stated)	101.4

Compound	Percent Effect [%]
CN1C[C@@H](C(=O)NCC(F)(F)F)[C@@]2(CCc3ccccc3C(=O)N2)C1	103.7
CCC(=O)N1CCCC1c1nc(N(C)C)ncc1-c1ccc(Cl)cc1 (configuration not stated)	84.51
COCC1CN(S(=O)(=O)C2CC2)Cc2ncn(CC3CC3)c21 (configuration not stated)	93.96
CCNC(=O)NC1CCN(c2ccc(S(=O)(=O)CC)cc2)CC1	-0.338
Cc1nc(N(C)C)ncc1C(=O)NCCCn1nccc1C1CC1	-2.183
c1cn2c(n1)CO[C@@H](CNCc1ccc3c(c1)OCO3)C2	-4.812
Nc1ncc(C(=O)N2CCCC(N)CC2)c(-c2ccccc2)n1 (configuration not stated)	-5.532
c1cncc(-c2noc(CCNc3ncnc4c3CCNCC4)n2)c1	-0.2436
CCc1cnc(CN2CCC(N(C)Cc3noc(C)n3)C2)o1 (configuration not stated)	97.22
CCOc1ncnc2c1CCN(C(=O)c1ccncc1F)CC2.O=C(O)C(F)(F)F	-6.025
C[C@@H]1CN(CCC(=O)N(C)Cc2ccccc2)CC[C@@]1(O)C1CCC1	22.93
COc1ccccc1C(=O)N1CCC(Oc2ccc(C#N)cn2)CC1	-9.351
CN(C)C(CNC(=O)c1nc(N2CCCC2)ncc1Cl)c1ccco1 (configuration not stated)	2.501
Cc1cc(C)c2ncn(CCC(C)O)c(=O)c2c1 (configuration not stated)	-16.19
Cn1cc(CN2Cc3cn(C)nc3C(COCC3CC3)C2)cn1 (configuration not stated)	-9.412
O=C(c1cc(-c2ccco2)nc2c(Cl)cccc12)N1CC[C@H]2CNC[C@H]21	-4.812
Cc1ccc(OCCC(=O)NCCCN2CCCC2=O)c(C)c1	-5.078
Cc1ccc(C)c(CC(=O)Nc2cccc(C(=O)N(C)C)n2)c1	-5.2
Cc1ccccc1C1(CNC(=O)c2ccc(S(C)(=O)=O)cc2)CC1	72.54
CN(Cc1n[nH]c(=O)n1CCc1ccccc1F)S(C)(=O)=O	-6.047
CC(C)CN1CC(c2nc(-c3ccc(F)cc3)c[nH]2)CC1=O (configuration not stated)	-3.521
COc1ccc(Br)cc1CN(C)C(C)c1nc(C)no1 (configuration not stated)	6.293
O=C(NCCc1nc(C2CC2)no1)[C@H]1CNC[C@H](C(=O)N2CCCC2)C1	183.5

Compound	Percent Effect [%]
CCN(C)c1ncnc2c1CCN(C(=O)c1ccno1)CC2	-25.29
O=C1CCCN1CCN1CCCCC1Cn1cccn1 (configuration not stated)	-13.35
O=C(C1CCC1)N1CCc2[nH]cnc2C12CCN(C1CCOCC1)CC2	2.513
O=C(CCNCc1cccc2c1OCCCO2)NC1CCCC1	-1.594
CCCC(O)CNc1cncc(Br)c1 (configuration not stated)	-5
COc1ccc(CC(C)(O)CNC(=O)NCc2cccs2)cc1 (configuration not stated)	-12.02
CCC(CNC1CCN(C(=O)N(C)C)CC1)Oc1ccccc1C (configuration not stated)	14.11
O=C(O)C(F)(F)F.O=C(O)C(F)(F)F.O=C(O)c1cc2c(nc1N1CCCC1)CCN(C1CCOCC1)CC2	-7.138
CCN1CCN(C(=O)c2cnc3c(cnn3C3CCCC3)c2)CC1	83.11
O=C(CCNc1ncccn1)NCCc1ccn(-c2ccccc2)n1	0.9035
CC(=O)N1CCN(CC(C)(O)c2cccc(C(F)(F)F)c2)CC1 (configuration not stated)	108.1
CN(C)C(=O)COC[C@]12COC[C@H]1CN(CC1CCC1)C2.O=C(O)C(F)(F)F	-8.978
CCN(C)CC1CCN(C(=O)Nc2ccc(-c3csnn3)cc2)C1 (configuration not stated)	-9.21
Cc1ccccc1NC(=O)c1cncc(C2CCNCC2)n1.Cl	126.6
CCC[C@@H]1CN(Cc2c[nH]c(CC3CCCC3)n2)C[C@H]1C(=O)O	-10.74
COc1cccc(S(=O)(=O)N2CCN(C)[C@@H]3CS(=O)(=O)C[C@@H]32)c1	0.7716
O=C(NC1(c2nnn(CCO)n2)CCCC1)c1ccccc1	-5.354
CCN(CC)c1ccc(CNC(=O)c2ccc(=O)[nH]n2)cn1	-14.62
CCOc1ncccc1C(=O)N1CCCC(c2nncn2C)C1 (configuration not stated)	139.9
CCOCCOC(C)C(=O)Nc1ccc2[nH]c(C)cc2c1 (configuration not stated)	4.03
COc1ncccc1NC(=O)N1CCC(CN2CCOCC2)CC1	40.61
